Source: PubChem
CF NFkB block – cystic fibrosis NF-kB activation inhibition. KKLEB NF-kB-GFP reporter, PAF-induced, GFP fluorescence overnight. inhibition, % at 5 µM. 360,000 tested, 0.86% active. AID 588850;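 active = at least 50% inhibition at 5 µM, scaled per plate between neutral and stimulator controls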;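 note: PAF is a Pseudomonas aeruginosa culture filtrate used as stimulus; plate controls were PAF-stimulated DMSO wells for no effect and unstimulated DMSO wells for full effect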
Shn3 3UTR inh – inhibitors of Schnurri-3 3'UTR reporter in osteoblasts; Clone20 osteoblast Shn3 3'UTR firefly luciferase, 24 h; inhibition, % at 12.5 µM; 360,000 tested, 0.52% active; AID 588674;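 active = mean inhibition of at least 75% with every replicate also reaching 75%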;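 note: 0% = median of neutral control wells and 100% = pilot-screen positive control compound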
HIF-2a block – blocks HIF-2a reporter activity; 786-0 RCC cells HIF-2a reporter, luciferase luminescence, overnight; inhibition, % at 18.8 µM; 360,000 tested, 0.72% active; AID 624352;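 active = inhibition of the luminescence signal of 40% or more relative to plate controls, in a single-dose primary screen at 18.75 µM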
Peg3 prom inh – inhibitors of Peg3 promoter; 360,000 tested, 1.7% active; AID 588405; inhibition, % at 20 µM; HeLa PEG-Prom luciferase reporter, luminescence, overnight;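 active = inhibition of at least 50% at 20 µM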
KKLEB cytotox – reduces viability of KKLEB cystic fibrosis airway cells | KKLEB CF airway cells viability, ATPlite luminescence, overnight; hits give low values; cells stimulated with P. aeruginosa culture filtrate | activity change (cytotoxicity), % at 5 µM | 360,000 tested, 0.36% active;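 active = corrected activity change at or below -50% at 5 µM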
MITF TRPM1 inh – reduces MITF-dependent TRPM1 promoter luciferase signal; SK-MEL-5 TRPM1 promoter luciferase, 24 h; inhibition, % at 12.5 µM; 330,000 tested, 0.83% active; AID 488899;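 active = mean inhibition across replicates of 60% or more, whatever share of single replicates reaches that level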
Mdm2-MdmX confirm – confirmation of inhibitors of human Mdm2/MdmX interaction, set 2. SaOS-2 split-luciferase Mdm2/MdmX complementation, luminescence. 740 tested, 99% active. inhibition, % at 8 µM. shares compounds with HIF-2a block;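 active = mean inhibition of the luminescence signal across two replicates at or above 26 percent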
Target sequence (O15151 whole entry, looked up): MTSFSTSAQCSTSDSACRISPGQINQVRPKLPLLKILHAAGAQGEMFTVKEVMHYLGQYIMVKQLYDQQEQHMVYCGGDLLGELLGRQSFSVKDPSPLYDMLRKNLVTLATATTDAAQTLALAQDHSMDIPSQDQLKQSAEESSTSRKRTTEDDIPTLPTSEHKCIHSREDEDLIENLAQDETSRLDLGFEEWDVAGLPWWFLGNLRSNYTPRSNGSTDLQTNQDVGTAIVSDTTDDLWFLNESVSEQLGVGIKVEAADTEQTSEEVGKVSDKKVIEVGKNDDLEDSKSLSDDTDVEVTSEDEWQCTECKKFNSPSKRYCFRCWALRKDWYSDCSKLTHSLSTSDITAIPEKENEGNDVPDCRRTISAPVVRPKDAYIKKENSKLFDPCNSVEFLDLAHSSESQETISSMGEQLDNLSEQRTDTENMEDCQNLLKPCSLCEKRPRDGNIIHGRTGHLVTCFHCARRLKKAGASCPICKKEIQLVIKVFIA
Target sequence (Q00987 whole entry, looked up): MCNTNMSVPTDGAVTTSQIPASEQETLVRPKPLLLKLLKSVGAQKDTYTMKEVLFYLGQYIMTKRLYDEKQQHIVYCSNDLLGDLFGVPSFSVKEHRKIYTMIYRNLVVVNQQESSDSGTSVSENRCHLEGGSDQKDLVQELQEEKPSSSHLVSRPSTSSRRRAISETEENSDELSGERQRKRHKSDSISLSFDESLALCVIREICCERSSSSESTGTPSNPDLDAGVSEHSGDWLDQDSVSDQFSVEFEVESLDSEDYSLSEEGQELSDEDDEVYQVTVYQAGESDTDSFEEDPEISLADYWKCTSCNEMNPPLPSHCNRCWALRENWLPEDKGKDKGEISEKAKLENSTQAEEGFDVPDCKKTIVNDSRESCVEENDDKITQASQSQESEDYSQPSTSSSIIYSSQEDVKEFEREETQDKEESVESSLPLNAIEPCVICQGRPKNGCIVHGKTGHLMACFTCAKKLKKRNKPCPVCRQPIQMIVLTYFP
HIF-2a conf – HIF-2a inhibition, single concentration confirmation; shares compounds with HIF-2a block; 786-0 RCC cells, HIF-2a luciferase reporter luminescence, overnight; inhibition, % at 18.8 µM; 1,800 tested, 56% active; AID 651580;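 active = mean inhibition across four replicates of at least 40 percent at the single tested concentration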
HIF-1a cs – HIF-1a inhibition counter-screen for HIF-2a hits; 1,800 tested, 72% active; shares compounds with HIF-2a block; MiaPaCa-2 HIF-1a luciferase reporter, desferoxamine, overnight; inhibition, % at 18.8 µM;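 active = mean inhibition of the reporter signal across four replicates at the single tested dose of 50% or more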
Active calls of the source: *; / = not tested or not shown. This is a sample that favours compounds with a hit; in the whole collection about 2.8% have one here.

SMILES	CF NFkB block	Shn3 3UTR inh	HIF-2a block	Peg3 prom inh	KKLEB cytotox	MITF TRPM1 inh	HIF-2a conf	HIF-1a cs	others
COc1cccc(-c2csc3ncnc(Sc4nnnn4C)c23)c1	47	-12	47*	88*	-12	71*	43*	98*
CCCc1nc(SCc2cccnc2)c2c(=O)n(C)c(=O)n(C)c2n1	12	14	5	15	1	-5	/	/
O=C(Cn1ncc(Cl)c(Cl)c1=O)N1CCOCC1	48	9	84*	97*	-10	98*	-26	106*
N#C/C(=C\c1c(N(Cc2ccccc2)Cc2ccccc2)nc2ccccn2c1=O)C(N)=O	8	7	30	31	-11	-4	/	/
COc1ccc(-c2c(-c3ccccc3)c(C(=O)C(=O)NCCCN(C)C)n3ccc4cc(OC)c(OC)cc4c23)cc1OC	-2	19	88*	-13	-3	6	6	101*
CCN(c1ccccc1)S(=O)(=O)c1ccc2c(c1)C(C)(C)C(=O)N2C	18	7	9	5	-5	/	/	/
O=C(O)c1cc(NC(=O)c2cccc(C(=O)Nc3cc(C(=O)O)cc(C(=O)O)c3)c2)cc(C(=O)O)c1	-22	-121	22	13	-8	-6	/	/
CC(=O)OCC(=O)C1(O)CCC2C3CC(F)C4=CC(=O)CCC4(C)C3C(=O)CC21C (stereo not given)	28	-4	15	5	-2	-12	/	/
O=[N+]([O-])c1ccc(Oc2cccc(Br)c2)c2ccncc12	32	-13	45*	36	-23	13	29	77*
C=C1C(=O)C=C[C@]2(C)C[C@@H]3OC(=O)[C@](C)(O)[C@H]3C[C@@H]12	5	45	40*	91*	24	/	11	98*
CN(C)CCN=Cc1c(O)n(Cc2ccccc2)c(=O)c2ccccc12	8	-8	5	7	-8	-1	/	/
C#CCNC(=O)C[C@@H]1C[C@@]2(C(=O)OC)CCCCC=C2N(Cc2ccc(Cl)cc2Cl)C1=O	/	/	12	/	/	/	/	/
COc1cc(OC)nc(-n2ncc(Br)c(Br)c2=O)n1	91*	97*	92*	104*	-94*	93*	100*	106*
COc1cccc(N2[C@@H](CC(C)=O)c3ccc(/C=C/C(C)=O)cc3S2(=O)=O)c1	-26	31	45*	100*	2	34	12	32
CC(=O)Nc1ccc2c(c1)Cc1c-2cc(Cl)c(NC(C)=O)c1Cl	-14	-11	-106	-40	3	-19	/	/
Cn1nnnc1Sc1ncnc2scc(-c3ccc(-c4ccccc4)cc3)c12	88*	36	46*	101*	-63*	11	-26	101*
COc1ccc(S(=O)(=O)/N=C2/C=CC(=O)C(C)=C2C)cc1	-11	11	9	13	22	7	/	/
CCCCCOc1ccc(/C=C/c2c([N+](=O)[O-])c(=O)n(C)c(=O)n2C)cc1	0	4	42*	31	10	1	12	1
COc1cc(C(=O)NC(C)c2ccc3ccccc3c2)cc(Cl)c1O (stereo not given)	18	2	13	15	2	12	/	/
O=C(c1cc(COc2c(F)cccc2F)on1)N1CC[C@@H]2CCCC[C@H]2C1	27	-15	-207	-155	-7	/	/	/
Cc1c(C(=O)Nc2nonc2-c2ccc(F)cc2)oc2ccc(F)cc12	17	9	-7	39	-17	11	/	/	Mdm2-MdmX confirm=90*
COc1ccccc1N/C=C/c1onc(C)c1[N+](=O)[O-]	-40	6	-71	0	14	6	/	/
O=C(Cn1ncc(Cl)c(Cl)c1=O)NCC1CCCCC1	95*	75	97*	108*	-73*	92*	91*	105*
Cc1noc(C)c1CCC(=O)N1CCCC(N2CCN(c3ccc(F)cc3)CC2)C1 (stereo not given)	0	0	2	5	-2	-6	/	/
